The assay can be described thus: MM1S cell viability effects, profiling panel, calcein-AM fluorescence, 48 h, basal (AID 1165).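 Note: viability of MM1S multiple myeloma cells under basal unstimulated conditions; test concentration not given here.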 The following applies: higher = more signal.
On to `COc1ccc(C#Cc2ccc3c(c2)[C@]2(C(=O)N3)[C@H](c3ccc(O)cc3)N3[C@H](c4ccccc4)[C@H](c4ccccc4)OC(=O)[C@H]3[C@@H]2C(=O)O)cc1`, for which the z-score was -2.24.
For `COC(=O)[C@@]1(Cc2ccccc2)[C@H]2c3cc(C(=O)N(C)C)n(CCN4CNCC4=O)c3C[C@H]2CN1C(=O)c1ccccc1` the value was 0.0517; for `O=C1OCC=C[C@H]2OC34C=CCN(Cc5ccccc5)C(=O)[C@H]3N(CCCCCCO)C(=O)[C@@H]4[C@@H]12` (stereo not given in full), 1.62; for `COc1cc2c(cc1OC)CN(C(=O)[C@@H]1[C@H]3C(=O)O[C@H](c4ccccc4)[C@H](c4ccccc4)N3[C@H](c3ccc(OCCO)cc3)[C@@]13C(=O)Nc1ccccc13)CC2`, 0.48.
With `COCCOC(=O)N1C(=O)[C@@]2(c3cc(C#CC4=CCCCC4)ccc31)[C@H](C(=O)N1CCCCCCC1)[C@H]1C(=O)O[C@H](c3ccccc3)[C@H](c3ccccc3)N1[C@@H]2c1ccc(O)cc1`, the z-score is -0.625.
For `C=CCC(OC(C)=O)[C@@H]1[C@@H](N(Cc2cc3ccccc3o2)C(=O)Cc2ccc(F)cc2)c2cc(OCCCO)ccc2N1C(=O)c1ccc2ccccc2c1` (stereo not given in full) the value was -0.915; for `CCOC(=O)C[C@H]1[C@H](OC(=O)Cc2ccc3c(c2)OCO3)[C@@H](NC(=O)Cc2ccc(OC)cc2)c2cc(OCCCO)ccc2N1C(=O)c1ccc2ccccc2n1`, 0.631.
In the case of `COCCOC(=O)N1C(=O)[C@@]2(c3cc(C#Cc4ccc(OC)cc4)ccc31)[C@H](c1ccc(O)cc1)N1[C@H](c3ccccc3)[C@H](c3ccccc3)OC(=O)[C@H]1[C@@H]2C(=O)N1CCCCCCC1`, the z-score is -1.08.
The value for `COC(=O)[C@@]1(Cc2ccccc2)[C@H]2c3cc(C(=O)N(C)C)n(Cc4c(CO)[nH]cc(C)c4=O)c3C[C@H]2CN1C(=O)c1ccccc1` was -0.979; that for `CN(C)C(=O)[C@]1(CCS(=O)(=O)c2ccccc2)N=C(c2ccc(OCCCO)cc2)O[C@@H]1c1ccccc1N=[N+]=[N-]` was -0.133.
For `CCCCCCc1nc(-c2cc(C)c(OC)c(C)c2)c(C)c2c1[Si](C(C)C)(C(C)C)OC2` the value was -2.84; for `CC(C)C[C@@H]1NC(=O)[C@@H]2C[C@H](C(=O)NCCCCCN)[C@H](c3ccc(O)cc3)N2C1=O`, -0.0387.
For `C[C@H]1NC(=O)[C@@]23C(=O)N[C@@H](Cc4ccccc4)C2[C@H](C)[C@@]2(C)O[C@H]2C3/C=C/C/C=C\CNC(=O)[C@H](Cc2ccccc2)NC1=O` (stereo not given in full) the value was 0.401.
For `C=CC[C@]1(C(=O)NCCN2CCOCC2)N=C(c2ccc(OCCCO)cc2)O[C@H]1c1ccccc1CN=[N+]=[N-]`, the z-score is 0.81.
The value for `O=C1O[C@H](c2ccccc2)[C@H](c2ccccc2)N2[C@H]1[C@@H](C(=O)Nc1nc3ccccc3s1)[C@]1(C(=O)Nc3ccccc31)[C@H]2c1ccc(OCCO)cc1` was -1.68; that for `CN1C(=O)C2C=CC(C(O)c3cccc(O)c3)N(Nc3ccccc3)C2C1=O` (stereo not given) was -1.58.
`C=C(COC)/C(=C/C[C@H](OC(=O)c1ccncc1)c1ccccc1OCCO)c1cnc2ccccc2c1`: the z-score is -2.28.
In the case of `[N-]=[N+]=Nc1ccccc1[C@@H]1OC(c2ccc(OCCCO)cc2)=N[C@]1(Cc1ccccc1)C(=O)NCC(O)CO` (stereo not given in full), the z-score was -1.94.
The value for `CCOc1cc(C(O)C2C=CC3C(=O)N(C)C(=O)C3N2Nc2ccccc2)ccc1O` (stereo not given) was -2.21; that for `CCOC(=O)C1=C[C@@H](c2ccccc2)N(S(=O)(=O)c2ccc(C)cc2)[C@H]1c1ccccc1Cl` was -0.938; that for `COC(=O)c1c2oc(c1C(=O)OC)C(=O)N(Cc1ccccc1)Cc1cn(nn1)C[C@H](Cc1ccccc1)NC(=O)N[C@H](CO)CC2` was 1.18.
For `O=C(CS)NCCCCCNC(=O)[C@@H]1C[C@@H]2C(=O)N3CCC[C@H]3C(=O)N2[C@@H]1c1cccc(OCCO)c1`, the z-score was -0.304.
For `C=C[C@@H](COC(C)=O)N(C(=O)OC(C)(C)C)S(=O)(=O)c1ccc(Br)cc1`, the z-score was 0.867.
For `COc1cccc(/C=C/C=O)c1` the value was -1.38; for `COc1ccc(CN(C2=CC[C@@]3(C(N)=O)C(=O)C(Cl)=C(Cl)C(=O)[C@@]3(C#N)C2)S(=O)(=O)c2ccc(Br)cc2)cc1`, -3.34; for `O=C1O[C@@H](c2ccccc2)[C@@H](c2ccccc2)N2[C@@H](c3ccc(O)cc3)[C@]3(C(=O)Nc4ccc(C#CC5=CCCCC5)cc43)[C@@H](C(=O)NC[C@H](O)c3ccccc3)[C@H]12`, -3.33.
Consider `Cc1ccccc1C(O)C1C=CC2C(=O)N(C)C(=O)C2N1N(c1ccccc1)c1ccccc1` (stereo not given), for which the z-score is -0.967.
For `CCOC(=O)[C@H]1[C@@H]2C(=O)N3CCC[C@H]3[C@H](O[Si](C(C)C)(C(C)C)C(C)C)[C@H]2C=C2CCN(S(=O)(=O)c3ccc(C)cc3)C[C@H]21` the value was -2.91.
For `CC(CO)N1C(=O)[C@@H]2[C@H]3C(=O)OCC=C[C@H]3OC23C=CCN(C(C)(C)C)C(=O)[C@@H]13` (stereo not given in full) the value was 1.08; for `O=C1C2C=CC(C(O)c3ccccc3)N(Nc3ccccc3F)C2C(=O)N1c1ccccc1` (stereo not given), -1.06.
For `COCCOC(=O)N1C(=O)[C@@]2(c3cc(C#CC4=CCCCC4)ccc31)[C@H](c1ccc(O)cc1)N1[C@H](c3ccccc3)[C@H](c3ccccc3)OC(=O)[C@H]1[C@@H]2C(=O)N1CCN(c2ncccn2)CC1`, the z-score was 0.444.
The value for `CC(C)C(=C=CC[C@H](O)c1cccc(OCCO)c1)C[C@H](O)c1cc(Cl)cc(Cl)c1O` was -1.67; that for `O=C(NCc1ccccc1)[C@@H]1c2ccccc2C(=O)N(Cc2ccccc2C(F)(F)F)[C@H]1c1ccc(CO)cc1` was 0.0209.
For `CC(C)Cc1ccc(CN2CC[C@@H](NC(=O)Nc3ccccc3)C2)cc1` the value was -3.11; for `CCC(CC)C(O)C1C=CC2C(=O)N(c3ccccc3)C(=O)C2N1Nc1ccc(C(C)C)cc1` (stereo not given), -0.393.

Values taken from PubChem BioAssay.
